# A selection: hits, their analogues and other compounds. The true share with any hit is near 7.3%.
# ELG1 genotoxic: inducers of genotoxicity in HEK293T ELG1-luciferase cells. HEK293T ELG1-luciferase reporter, luminescence, 16 h. actives 1.3% (n = 330,000). Potency, µM (highest dose often 46 µM), without a hit: top-dose activity change, positive = activation, hits mostly activators. AID 504466; note: % of control where 0% means no effect; nearly all actives have a fitted effect of over 60% in size
#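 DMSO vehicle served as control against compound-treated ELG1-luciferase HEK293T cells; exposure lasted 16 hr at 37 °C and 5% CO2, followed by ONE-Glo luminescence detection after 30 min.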
# NPC1 promoter act: activators of NPC1 promoter | Huh7 NPC1 promoter luciferase reporter, 24 h | Potency, µM (highest dose often 9.22 µM), without a hit: top-dose activation, hits mostly activators | actives 2.4% (n = 320,000); note: % of control where 0% means no effect; nearly all actives have a fitted effect of over 60% in size
#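 In 1536-well qHTS, Huh7 cells harboring an NPC1 promoter–luciferase construct received compound for 24 h; activation was quantified by luminescence following luciferase reagent addition.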
# SMN2 splice up: increases expression of the SMN2 splice variant; HEK293 SMN2-luciferase splicing reporter, luminescence, 30-36 h; Potency, µM (titrated, usually from 46.1 µM), for the others: top-dose activity change, positive = activation, usual class: activators; actives 2.8% (n = 210,000); AID 1458; note: % of control where 0% means no effect; nearly all actives have a fitted effect of over 55% in size
#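 HEK293 cells carry an SMN2 minigene-luciferase reporter in which exon 7 inclusion puts luciferase in frame. Cells were seeded at 2000 cells/well, attached for 10-12 hours, then exposed to compounds for 30-36 hours at 37C before ONE-Glo luminescence.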
# Luc counter: blocks Kinase-Glo luciferase, a counter-screen artifact; actives 0.28% (n = 200,000); Potency, µM (series often up to 38.3 µM), without a hit: at the top dose activity change, negative = inhibition, usual class: inhibitors; Kinase-Glo luciferase, ATP luminescence, 8 min; note: % is set by controls: 0 for no effect and ±100 for the full control effect; nearly all actives have a fitted effect of over 60% in size
#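 Compounds were added to a substrate mix at pH 7.2 (50 mM imidazole, 10 uM ATP, within the enzyme's linear range), followed by Kinase-Glo detection reagent; luminescence was measured after 8 minutes at ambient temperature.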
# Rab9 prom act: activators of Rab9 promoter; Huh7 Rab9 promoter-luciferase reporter, luminescence, 24 h; Potency, µM (highest dose often 9.22 µM), for inactives: at the top dose activation, negative = inhibition, actives largely listed as activators; actives 2.8% (n = 320,000); AID 485297; note: % of control where 0% means no effect; nearly all actives have a fitted effect of over 60% in size
#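 Stable Rab9-luc Huh7, 1500 cells/well, 2 h settle; cmpd in DMSO, 24 h, 37 °C/5% CO2; luciferase reagent 10 min RT; luminescence.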
# FLuc counter: counter-screen for miR-21 project: firefly luciferase inhibitors or activators | actives 6.9% (n = 360,000) | P08659 | purified FLuc, Km substrates, luminescence inhibition | Potency, µM (series often up to 57.5 µM), for inactives: at the top dose activity change, negative = inhibition, usual class: inhibitors;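 note: plate controls were vehicle for no effect and reference inhibitor for full effect; nearly all actives have a fitted effect of over 55% in size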
# Target sequence (P08659 whole entry, looked up): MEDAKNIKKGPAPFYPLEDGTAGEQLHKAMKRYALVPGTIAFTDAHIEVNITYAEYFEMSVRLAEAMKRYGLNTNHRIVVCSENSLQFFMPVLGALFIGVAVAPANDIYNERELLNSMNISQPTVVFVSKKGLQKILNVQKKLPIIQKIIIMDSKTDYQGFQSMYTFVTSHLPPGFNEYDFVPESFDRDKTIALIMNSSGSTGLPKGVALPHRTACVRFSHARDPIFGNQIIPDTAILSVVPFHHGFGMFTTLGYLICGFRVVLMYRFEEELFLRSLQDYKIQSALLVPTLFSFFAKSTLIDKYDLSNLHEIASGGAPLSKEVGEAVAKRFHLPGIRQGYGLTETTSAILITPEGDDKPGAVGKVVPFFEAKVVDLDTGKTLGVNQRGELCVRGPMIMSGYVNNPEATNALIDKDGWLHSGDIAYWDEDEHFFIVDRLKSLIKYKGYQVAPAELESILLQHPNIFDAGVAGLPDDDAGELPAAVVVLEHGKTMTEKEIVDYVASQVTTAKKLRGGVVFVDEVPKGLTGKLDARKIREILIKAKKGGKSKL
#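 Purified P. pyralis luciferase, 10 nM final, with Km-level 10 uM D-luciferin and 10 uM ATP in 50 mM Tris acetate pH 7.5, 10 mM Mg acetate, 0.01% Tween-20, 0.05% BSA; 6-point qHTS titration about 60 µM downward; luminescence read.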
# * hit, by the source's call; ? = inconclusive; · = no result given; [ ] = another dose, or the depositor's remark. Calls come from the whole dose curve; as a rule, active = well fitted curve in the direction sought with a large enough effect; inconclusive = small, poorly fitted or top-dose-only effect, or another doubt; inactive = no such curve, though single readings can be large; an effect the other way counts as inactive or inconclusive. Potency is the fitted concentration of half-maximal effect.
SMILES,ELG1 genotoxic,NPC1 promoter act,SMN2 splice up,Luc counter,Rab9 prom act,FLuc counter
CCC(=O)N1CCc2cc(S(=O)(=O)CCC(=O)N3CCN(c4cccc(C)c4)C(C)C3)ccc21 (stereo not given),·,·,-31.2%,·,·,-3.1%
CC1CCN(C(=O)COC(=O)c2cccc(S(=O)(=O)N(C)c3ccccc3)c2)CC1,-0.6%,-0.8%,·,·,3.7%,10.7µM*
CCOCc1nnc(NC(=O)c2ccc(NC(C)=O)cc2)s1,1.4%,0.0%,-1.1%,0.9%,0.3%,-15.1%
Cc1nnc2ccc(N3CCCCC3)nn12,?,-2.6%,·,·,8.0%[1.84 µM],-3.4%
COc1ccc(C(=O)c2c[nH]c3ccccc23)cc1,·,·,?,-3.0%,·,3.38µM*
NS(=O)(=O)c1ccc(NC(=O)/C=C/c2ccco2)cc1,8.9%,1.0%,16.9%,-0.7%,?,-18.6%
Clc1ccc(Cl)c(OCc2cc(-c3ccccc3Cl)on2)c1,14.1%,?,-3.1%,-3.9%,?,10.7µM*
CCN(CC)S(=O)(=O)c1ccc2c(c1)N(CC(=O)Nc1cccc(C)c1C)C(=O)C1CCCN21 (stereo not given),·,·,·,·,·,5.2%
CCOC(=O)C1C(=O)CC(C)(O)C(C(=O)OCC)C1c1ccccc1 (stereo not given),1.2%,-11.9%,25.8%,3.0%,0.2%,-1.0%
Cc1ccc(-n2nnc(-c3cnc4ccccc4c3)n2)cc1,1.64µM*,0.891µM*,·,·,0.316µM*,0.426µM*
O=C(Nc1cccc(-c2cn3cccnc3n2)c1)c1ccc(Br)o1,-3.4%,-3.3%,-1.5%,-2.1%,24.5%,?
CN1CCc2cc3c(cc2C(=O)Cc2ccc4c(c2C1)OCO4)OCO3,·,·,·,1.8%,·,·
CCSc1nc2c(c(=O)[nH]c(=O)n2C)n1CC(O)COc1ccc(Cl)cc1 (stereo not given),·,·,-10.8%,·,·,0.4%
Cc1c(C(=O)N(Cc2ccc(N(C)C)cc2)Cc2ccco2)oc2cc(Br)ccc12,·,·,18.8%,·,·,-1.9%
Cc1ccc(-n2nc(C)c3cc(C(=O)O)sc32)cc1,3.3%,-1.3%,8.1%,-3.3%,-3.5%,19µM*
O=C1NC(=Nc2ccccc2)S/C1=C\c1cccn1-c1ccccc1,?,-1.4%,?,-2.3%,24.4%,10.7µM*
COc1ccccc1NC(=O)Cn1nnc(C(=O)Nc2ccccc2)c1N,-8.0%,2.0%,-17.9%,2.4%,-3.8%,-2.8%
CC(=O)Nc1ccc2nc(NC(=O)c3ccc([N+](=O)[O-])s3)sc2c1,2.7%,22.2%,·,·,?,5.36µM*
Cc1ccc(-c2nc(C=Nc3cccc(C)c3)c(O)o2)cc1,11.8%,5.8%,-18.5%,-10.0%,1.0%,?
COc1ccc2c(c1)C(=O)[C@H](OC(=O)NCc1ccco1)[C@@H](c1ccc(OC)c(Br)c1)O2,·,·,2.6%,-1.8%,·,·
CN(C)c1ccc(C(=N)c2ccc(N(C)C)cc2)cc1,·,·,13.0%,·,·,·
COc1cccc(C(=O)Nc2cc3c(cc2Cl)OCCCO3)c1,?,3.16µM*,10µM*,-6.0%,1.78µM*,3.01µM*
Cc1ccsc1C(=O)NCCC(c1ccccc1)c1ccccc1,-0.5%,0.6%,-11.2%,1.0%,-5.8%,-0.8%
c1cn2cc(-c3ccc4c(c3)OCO4)nc2s1,?,0.447µM*,12.6µM*,-26.3%,0.631µM*,1.9µM*
O=c1c2[nH]c3ccccc3c2ncn1CCC1=CCCCC1,11.6%,2.51µM*,23.5%,0.1%,?,1.2%
SMILES,ELG1 genotoxic,NPC1 promoter act,SMN2 splice up,Luc counter,Rab9 prom act,FLuc counter
COc1ccc(OCC(=O)N/N=C(\C)c2ccc(OC)cc2)cc1,1.1%,-1.5%,-8.3%,1.6%,0.9%,23.9µM*
COc1ccccc1N1CCN(c2ccc3ccccc3n2)CC1,?,0.316µM*,·,·,0.316µM*,0.953µM*
C=CCOc1c(CNc2cccc(C(=O)O)c2)cccc1OC,?,?,?,-2.2%,?,15.1µM*
COc1cc(C(c2c(C)[nH][nH]c2=O)c2c(C)[nH][nH]c2=O)ccc1OCc1ccc([N+](=O)[O-])cc1,18.4µM*,18.6%,17.8µM*,20.0%,-0.4%,-19.7%
O=C(Nc1nc2ccccc2s1)c1ccccc1[N+](=O)[O-],?,?,·,·,?,16.9µM*
Oc1ccc(/C=N/Nc2ncnc3nc[nH]c23)cc1,-1.3%,1.7%,·,·,8.7%,?
COc1cc(NC(=O)CCc2nc3cccnc3n2Cc2cccs2)cc(OC)c1OC,·,·,-8.1%,·,·,-11.5%
CCOc1ccc(NC(=O)c2ccc(NC(=O)c3ccccc3Br)cc2)cc1,?,-0.7%,·,·,-1.4%,-14.8%
O=C(COC(=O)c1ccc(O)cc1O)c1ccc2c(c1)OCO2,6.9%,?,·,·,5.5%,8.49µM*
Cc1cccc(OCc2nc(CC(=O)Nc3ccc(Cl)cc3)cs2)c1,·,·,·,·,·,-6.3%
Cc1ccccc1-c1noc(-c2ccc(Cl)cc2)n1,?,3.98µM*,11.2µM*,-13.2%,2.82µM*,1.07µM*
COC(=O)c1c(NC(=O)c2ccc([N+](=O)[O-])o2)sc2c1CCN(C(C)C)C2,6.4%,-21.7%,·,·,-1.8%,-0.9%
Cc1ccc(C(=O)NC2=NCCS2)cc1,?,2.82µM*,·,·,3.55µM*,10.7µM*
O=C(NCCCO)Nc1ccc2nc(-c3ccco3)c(-c3ccco3)nc2c1,1.5%,-0.3%,-19.7%,16.3%,7.3%,10.7µM*
Cc1nnc2ccc(-c3ccc(NS(=O)(=O)c4ccccc4F)cc3)nn12,20.6µM*,-5.8%,·,·,-5.5%,1.0%
CCN(CC)CCCNC(=O)c1oc2c(c1C)-c1nn(Cc3ccc(Cl)cc3)cc1CC2,·,·,·,·,·,-0.6%
COc1ccc(-c2oc3ncn4nc(COc5ccccc5C)nc4c3c2-c2ccc(OC)cc2)cc1,·,·,-0.5%,·,·,0.0%
CCOc1ccc2nc(SCC(=O)Nc3cccc(S(=O)(=O)NC4=NCCCCC4)c3)[nH]c2c1,-5.3%,0.2%,4.2%,-1.2%,-5.9%,21.3µM*
COc1ccc(NC(=O)Nc2ccc(OCC(=O)N3CCOCC3)cc2)cc1OC,4.5%,-5.1%,·,·,4.7%,13.5µM*
Cc1cc(C)cc(NC(=O)CCN2C(=O)c3ccccc3Sc3ncccc32)c1,·,·,·,·,·,-5.4%
Cc1ccc(/C=C/c2ccc3cccc(O)c3n2)s1,20.6µM*,3.98µM*,·,·,3.16µM*,2.69µM*
CC(=O)NC1C(=O)N(CCN2CCOCC2)c2ccc(C)cc21 (stereo not given),-1.1%,-8.2%,·,·,11.4%,21.3µM*
O=c1ccc(-c2ccccc2)nn1Cc1c(F)cccc1Cl,·,·,-7.6%,·,·,-15.3%
O=C(O)C12CC3(C(=O)O)CC(C(=O)O)(CC(C(=O)O)(C1)C3=O)C2=O,·,·,-16.3%[9.22 µM],-3.8%[7.66 µM],·,·
Cc1ccc(C(=O)Cc2nc3ccccc3[nH]2)cc1,3.55µM*,2µM*,·,·,4.47µM*,6.01µM*
O=C(Nc1ccc2c(c1)CCC2)c1ncoc1-c1ccccc1F,12.3%,14.6%,·,·,2.5%,8.49µM*
CCN1C(=O)c2ccc(C(=O)Nc3ncc(C)s3)cc2C1=O,?,18.5%,12.7%,-13.6%,?,1.69µM*
O=C(NC1CC(=O)N(c2ccccc2)C1)c1ccc(S(=O)(=O)N2CCCCC2)cc1 (stereo not given),·,·,·,·,·,-8.7%
CCOc1ccc2c(c1)c(=O)c(C(=O)c1ccccc1)cn2Cc1ccccc1F,·,·,2.8%,·,·,-7.9%
